Results from PubChem BioAssay (NCI).
Several values for one entry are separate records, joined by “and”; a condition that tells them apart may be missing. Identical values can stand only once. The panel holds about 83,000 compounds, 20% with a hit somewhere; the sample as a whole holds those more often.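 How to read the values: 0–100, growth inhibition (40 = 60% inhibited); 0, no net growth; -100 to 0, cell death (-40 = 40% of starting cells died; -100 = all dead).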 Activity calls are given as the source filed them. The calls were made as follows: active = growth percent below 10; inactive = the rest.

Tested on: NCI-H522 lung
Test: NCI-60 one-dose screen, 48 h (100 = growth as untreated, 0 = no growth, -100 = all killed)
Details: 10 µM

| Structure (SMILES) | growth |
| --- | --- |
| CNC(=O)c1cc(Oc2ccc(CC(=O)Nc3cc(C(C)(C)C)nn3C)cc2)ccn1 | 54.9% (inactive) |
| CC#C[C@]1(O)CC[C@H]2[C@@H]3CCC4=CC(=O)CCC4=C3[C@@H](c3ccc4c(c3)OCO4)C[C@@]21C | 62.4% (inactive) |
| CCc1ccccc1-n1c(N)c(C#N)c(-c2ccc(OC)c(OC)c2)c(C#N)c1=O | 105% (inactive) |

Same assay, conditions: 10 µM unless noted

| Structure (SMILES) | growth |
| --- | --- |
| Cc1cc(O)c(C(C)C)cc1N | 82.5% (inactive) and 86.9% (inactive) |
| O=C(c1ccc(Cl)cc1)C(NCCO)c1ccc(Cl)cc1 (stereo not drawn) | 92.8% (inactive) and 89.3% (inactive) |
| O=C(O)CN(CCN(CC(=O)O)CC(=O)O)CCN(CC(=O)O)CC(=O)O | -27.9% (active) and 107% (inactive) and 88.5% (inactive) |
| O=S1(=O)CC(Br)C(Br)C1 (stereo not drawn) | -48.2% (active) |
| Cc1ccc(S(=O)(=O)Nc2ccc3cc([N+](=O)[O-])ccc3c2[N+](=O)[O-])cc1 | 54.6% (inactive) and 85.3% (inactive) |
| O=C(O)CSCc1nc2ccccc2[nH]1 | 104% (inactive) |
| CCc1c(CC(=O)O)c2cc(C)ccc2n1Cc1ccc(Cl)cc1 | 85% (inactive) and 81.5% (inactive) |
| COc1cc(/C=N/Nc2nc3c([nH]2)c(=O)n(C)c(=O)n3C)ccc1O | 87.8% (inactive) and 95.7% (inactive) |
| O=C1C2=C(C(=O)c3ccccc31)C(O)(S(=O)(=O)O)C(O)(S(=O)(=O)O)C1N=CC=CC21 (stereo not drawn) | 24.8% (inactive) and -11.8% (active) |
| COc1c(/C(C)=N/N=c2sc(C(C)=O)nn2-c2ccc(Cl)cc2)c(Oc2ccccc2)c(OC)c2occc12 | 91.5% (inactive) and 79.8% (inactive) |
| O=[N+]([O-])c1ccccc1N(S(=O)(=O)c1ccccc1)S(=O)(=O)c1ccccc1 | 94.7% (inactive) and 87.3% (inactive) |
| CCOc1ccc2c(S(=O)(=O)O)cccc2c1[N+](=O)[O-] | 99.7% (inactive) and 122% (inactive) |
| CC1=C(/C=C/C(C)=C/C=C/C(C)=C/C(=O)O)C(C)(C)CCC1 | 64.8% (inactive) and 79.3% (inactive) |
| CCN(CC)C(=O)c1cccnc1 | 98.9% (inactive) |
| COc1ccc(S(=O)(=O)N2CCOCC2)cc1NC(=O)c1[nH]c(C)c2c1CCCCC2=O | 100% (inactive) and 40.9% (inactive) |
| CCC(=O)C(CC)c1cccc(OC)c1 (stereo not drawn) | 102% (inactive) |

| Structure (SMILES) | growth |
| --- | --- |
| Cn1cc(-c2cc3c(Nc4ccc(CC(=O)Nc5cc(C(C)(C)C)on5)cc4)ncnc3[nH]2)cn1 | -35.7% (active) and -46.8% (active) |
| C[N+](C)(C)CN1C(=O)c2ccccc2C1=O | 90.9% (inactive) |
| O=[N+]([O-])c1ccc2nc3c4ccccc4c4ccccc4c3nc2c1 | 67.2% (inactive) |
| COc1ccccc1/C=N\N=C(N/N=C/c1ccccc1OC)N/N=C/c1ccccc1OC | 38.6% (inactive) and 17.3% (inactive) |
| CN(C)c1ccc(C(Cc2ccc3ccccc3n2)Cc2ccc3ccccc3n2)cc1 | 45.3% (inactive) and 90.3% (inactive) |
| CO/N=C/C=C\C(=O)N/C=C/C[C@H]1/C=C/[C@H](O)/C=C\C=C\c2cccc(O)c2C(=O)O1 | 28.1% (inactive) and 15% (inactive) |
| CCN(CC)CCCC(C)Nc1cnc(C(=O)Nc2cc(F)cc3cccnc23)cn1 (stereo not drawn) | 52.7% (inactive) and -59.4% (active) |
| O=[N+]([O-])c1ccc(N/N=C\c2cc(Br)ccc2O)nc1 | 6.57% (active) and 7.63% (active) |
| COc1ccc(NC(=S)Nc2ccccn2)cc1 | 98.4% (inactive) |
| CN(C)c1ccc(/C=C(\C#N)c2ccccc2)cc1 | -50% (active) and 2.73% (active) and 5.2% (active) |
| CN(C)CCCN1c2ccccc2Sc2ccc(Cl)cc21 | 72.3% (inactive) and 97.6% (inactive) |
| O=S(=O)(Nc1ccccc1)C1CCCCC1 | 84.5% (inactive) and 94.1% (inactive) |
| CC1=C(/C=C/C(C)=C/C=C/C(C)=C/C(=O)Nc2ccc(O)cc2)C(C)(C)CCC1 | -47.6% (active) |
| CCCCCCCCCCCCCCCCOc1ccc(C)cc1 | 104% (inactive) |
| CC1(c2ccc3ccccc3c2)CCC(=O)O1 (stereo not drawn) | 91.3% (inactive) |
| CCCCOc1cc(C(=O)NCCN(CC)CC)c2ccccc2n1 | 103% (inactive) |

Tested on: A549/ATCC NSCLC
Test: as above
Details: 10 µM

| Structure (SMILES) | growth |
| --- | --- |
| CNC(=O)c1cc(Oc2ccc(CC(=O)Nc3cc(C(C)(C)C)nn3C)cc2)ccn1 | 67.2% (inactive) |
| CC#C[C@]1(O)CC[C@H]2[C@@H]3CCC4=CC(=O)CCC4=C3[C@@H](c3ccc4c(c3)OCO4)C[C@@]21C | 66.7% (inactive) |
| CCc1ccccc1-n1c(N)c(C#N)c(-c2ccc(OC)c(OC)c2)c(C#N)c1=O | 106% (inactive) |
